Screens: PubChem, National Center for Advancing Translational Sciences (NCATS)
15-hLO-2 inh = qHTS Assay for Inhibitors of 15-hLO-2 (15-human lipoxygenase 2). Polyunsaturated fatty acid lipoxygenase ALOX15B (Homo sapiens), O15296. purified 15hLO-2, xylenol orange hydroperoxide absorbance. Potency, µM (highest dose often 57.1 µM), for inactives: top-dose activity change, negative = inhibition, usual class: inhibitors. 110,000 compounds, 0.56% hits. AID 881, 2007; note: potency is the fitted concentration of half-maximal effect; nearly all actives have a fitted effect of over 60% in size
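Purified human 15hLO-2 (50 nM) preincubated 15 min with compound, then 45 uM arachidonic acid for 90 min at RT in 25 mM Hepes pH 7.5, 0.01% Triton X-100. Hydroperoxide detected by Fe-xylenol orange; 573/405 nm absorbance ratio.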
IMPase cell inh = qHTS Assay for Identifying the Cell-Membrane Permeable IMPase Inhibitors. Inositol monophosphatase 1 (Rattus norvegicus), P97697. CHO-M1 cells, IP1 accumulation, HTRF TR-FRET ratio. inhibition (IP1 accumulation), % at 46.1 µM. 120,000 tested, under 10 active; active = well fitted curve in the direction sought with a large enough effect in the signal ratio, not every such curve was filed as active; inconclusive = small, poorly fitted or top-dose-only effect, or a change in a side signal; inactive = no such curve, though single readings can be large or run the other way; the % refers to the signal ratio;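 note: cells stimulated with carbachol in lithium chloride buffer; plate controls were DMSO basal wells for no effect and reference inhibitor wells for full effect; higher means more IMPase inhibition seen as more IP1 and lower FRET ratio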
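Elevated IP1 in lysates lowers TR-FRET signal (665/620 ratio and 620 channel reported). Cells were CHO-M1, given carbachol (50 uM as added) plus 50mM LiCl, pH 7.4, 30 min, 37C; compounds titrated up to 46 uM; AC50 by Hill equation.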
IMPase Li inh = qHTS Assay for Identifying the Cell-Membrane Permeable IMPase Inhibitors: Potentiation with Lithium; CHO-M1 cells, IP1 TR-FRET (IP-One), carbachol + lithium; Potency, µM (highest dose often 59.4 µM), without a hit: top-dose activity, negative = IMPase inhibition, hits mostly inhibitors; 210,000 compounds, 0.35% hits; AID 1457, 2008;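 note: IP1 builds up when IMPase is blocked and the TR-FRET signal falls; potency is the fitted concentration of half-maximal effect; plate controls were basal vehicle for no effect and high inhibitor control for full effect; nearly all actives have a fitted effect of over 50% in size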
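Test compounds were applied to CHO-M1 cells previously cultured for 16–30 h at 2000 per well. A small lithium amount accompanied them; after 30 min at 37C, IP1 was quantified by TR-FRET.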
12-hLO inh = qHTS Assay for Inhibitors of 12-hLO (12-human lipoxygenase) | Potency, µM (highest dose often 57.1 µM), inactives show at the top dose activity change, negative = inhibition, usual class: inhibitors | AID 1452, 2008 | Polyunsaturated fatty acid lipoxygenase ALOX12 (Homo sapiens), P18054 | 150,000 compounds, 0.12% hits | purified 12-hLO, xylenol orange hydroperoxide absorbance; note: potency is the fitted concentration of half-maximal effect; nearly all actives have a fitted effect of over 55% in size
Target sequence (P18054 whole entry, looked up): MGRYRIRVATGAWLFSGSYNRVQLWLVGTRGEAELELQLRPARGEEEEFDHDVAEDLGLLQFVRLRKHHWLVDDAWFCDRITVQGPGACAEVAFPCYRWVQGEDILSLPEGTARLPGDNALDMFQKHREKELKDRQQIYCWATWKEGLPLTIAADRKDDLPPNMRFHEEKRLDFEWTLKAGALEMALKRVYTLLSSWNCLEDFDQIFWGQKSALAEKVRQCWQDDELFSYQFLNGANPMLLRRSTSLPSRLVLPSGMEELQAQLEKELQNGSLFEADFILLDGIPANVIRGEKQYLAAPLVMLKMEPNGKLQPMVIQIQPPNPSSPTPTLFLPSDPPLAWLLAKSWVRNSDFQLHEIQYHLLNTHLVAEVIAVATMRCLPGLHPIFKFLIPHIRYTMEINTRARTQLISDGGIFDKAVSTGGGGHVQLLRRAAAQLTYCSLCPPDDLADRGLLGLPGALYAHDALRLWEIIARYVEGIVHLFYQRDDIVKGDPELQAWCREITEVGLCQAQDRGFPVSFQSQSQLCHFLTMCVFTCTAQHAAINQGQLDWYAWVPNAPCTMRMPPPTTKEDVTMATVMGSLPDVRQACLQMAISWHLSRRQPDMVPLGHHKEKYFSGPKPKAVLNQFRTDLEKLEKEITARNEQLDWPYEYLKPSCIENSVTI
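Hydroperoxide formation by human 12-lipoxygenase from 40 uM arachidonic acid was followed colorimetrically via ferric-xylenol orange complex, using the 573/405 nm absorbance ratio. Enzyme concentration was 150 nM, with 30 min reaction at room temperature.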
HPGD block = qHTS Assay for Inhibitors of HPGD (15-Hydroxyprostaglandin Dehydrogenase); 150,000 compounds, 4.3% hits; AID 894, 2007; 15-hydroxyprostaglandin dehydrogenase [NAD(+)] (Homo sapiens), P15428; Potency, µM, without a hit: top-dose activity change, negative = inhibition, hits mostly inhibitors; purified HPGD, NADH fluorescence kinetic, PGE2 substrate; active = well fitted inhibition curve with a large enough effect, not every such curve was filed as active; inconclusive = small, poorly fitted or top-dose-only effect, or another doubt; inactive = no such curve, though single readings can be large or run the other way; note: potency is the fitted concentration of half-maximal effect
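NADH formation kinetics: reaction with 30 uM PGE2 and 1 mM NAD+ (final), 20 nM enzyme, Tris-HCl pH 8 with Tween 20, after 15 min compound preincubation at room temperature. Fluorescence change, last versus first of five reads.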
PNC inhibitor = High Content Assay for Compounds that inhibit the Assembly of the Perinucleolar Compartment | PC3M PTB-GFP, PNC prevalence imaging, 16 h; stronger effect = lower value | activity change (PNC), negative = inhibition, % at 10 µM | AID 2417, 2010 | 140,000 compounds, 3.1% hits;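 active = readout at or below -70, meaning at least 70% loss of cells showing the perinucleolar compartment, a nuclear body marking cancer cells; inconclusive = readout between -30 and a set limit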;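 note: plate controls were DMSO wells for no effect and camptothecin positive control wells for full effect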
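PC3M cells stably expressing PTB-GFP, 750–1000 cells/well, treated 16 h at 37 °C with compound (23 nl of library stock), in duplicate. After paraformaldehyde fixation and Hoechst stain, imaged at 20x; PNC prevalence scored by image analysis.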
Active calls of the source: *; ? = inconclusive; . = not tested or not shown; [ ] = remark or other dose. This is a sample that favours compounds with a hit; in the whole collection about 5.4% have one here. Unless noted, calls come from the whole dose curve; as a rule, active = well fitted curve in the direction sought with a large enough effect; inconclusive = small, poorly fitted or top-dose-only effect, or another doubt; inactive = no such curve, though single readings can be large; an effect the other way counts as inactive or inconclusive. Unless noted, % is set by controls: 0 for no effect and ±100 for the full control effect.

SMILES	15-hLO-2 inh	IMPase cell inh	IMPase Li inh	12-hLO inh	HPGD block	PNC inhibitor
CC1CCN(c2nncc3ccccc23)CC1	-5%	?	-7%[38.3 µM]	-4%	-5%	-93*
COc1ccc(CN(C(=O)c2cnccn2)C(C(=O)NC(C)(C)C)c2cc(OC)c(OC)c(OC)c2)cc1 (centres undefined)	.	.	-1%	-6%	-1%	-95*
O=C(N/N=C/c1ccccc1O)c1cccc(C(F)(F)F)c1	.	.	-5%	0%	-23%	-94*
N/N=C1/c2ccccc2N[C@H]1OC(=O)Nc1cccc(Cl)c1	-3%[11.4 µM]	.	-2%	-3%[11.4 µM]	-5%	.
N[C@@H]1C=CC=C(C(=O)O)C1	-4%	1	.	-1%	.	.
COc1cccc(C2SCC(=O)N2c2ccc(Cl)cc2)c1OC (centres undefined)	.	.	24%	-3%	0%	-24
COc1cccc(Cn2nnc3c(=O)[nH]c(C4CCCN(C(=O)c5ccccc5Cl)C4)nc32)c1 (centres undefined)	-12%	-5	-10%[38.3 µM]	-5%	14µM*	?
CSC1=C(C#N)C(c2ccccc2)C(C(C)=O)=C(C)N1 (centres undefined)	.	.	7%	.	.	.
Cc1cc(OCC(=O)Nc2c(C(=O)c3ccccc3)oc3ccccc23)cc(C)c1Cl	.	-6	.	.	.	.
COc1ccc(NC2=NCC(Cc3ccc(Br)cc3)S2)cc1 (centres undefined)	.	.	-7%	?	-25%	-92*
COc1ccc(/C=C2\CCCC3C2=NC(=S)NC3c2ccc(OC)cc2)cc1 (centres undefined)	.	.	9%	14µM*	?	40
COC(=O)[C@@]1(Cc2ccc(OC)cc2)[C@H]2c3cc(C(=O)N(C)C)n(Cc4ccc(C(F)(F)F)nc4)c3C[C@H]2CN1C(=O)c1ccccc1	8%	.	7%	-25%	-5%	.
COc1ccc2oc(-c3ccc(O)cc3)cc(=O)c2c1	-13%	0	-12%	2%	?	.
Cc1nc(Nc2ccccc2)c2nc(-c3ccccc3)n(CCN3CCOCC3)c2n1	36%	.	1%	-10%	?	.
COc1cccc(CSc2nnc(CSc3nc4nc(C)cc(C)n4n3)s2)c1	5%	7	50%[38.3 µM]	9%	16µM*	-28
Cc1ccccc1NC(=O)CSc1nc(N)c(C#N)c(-c2cccs2)c1C#N	?	?	5µM*	-6%	?	?
O=C(CSc1ccc(-c2ccccc2)nn1)Nc1ccc2c(c1)OCCO2	.	.	-2%	-4%	-5%	-113*
CN(Cc1ccco1)c1ncncc1-c1ccc2c(c1)OCO2	-6%	.	23%	.	.	.
Cc1c(C(=O)Nc2ccccc2)cn2c(nc3ccccc32)c1C#N	.	.	-15%	15%	-16%	-80*
Cc1cc(Nc2ccccc2N2CCOCC2)n2ncnc2n1	-7%	-1	-8%[38.3 µM]	-3%	18µM*	-12
O=C1C2C3C=CC(C3)C2C(=O)N1/N=C/c1cn(Cc2ccccc2)c2ccccc12 (centres undefined)	2%	7	-11%[38.3 µM]	-5%	-5%	27
c1cncc(CNc2ncncc2-c2ccc3c(c2)OCO3)c1	10%	.	6%	1%	?	.
Cc1ccccc1OCC1CN(CN2CCOCC2)C(=O)O1 (centres undefined)	8%	1	2%[38.3 µM]	3%	-1%	-87*
CCc1cc(=O)oc2cc3occ(C)c3cc12	.	.	20%	0%	-9%	?
CCOc1cc(-c2c(C#N)c(N)nc3c2CCCC3)ccc1O	4%	2	2%[38.3 µM]	-6%	?	-114*
O=C(CSc1nnc(-c2ccccc2Br)o1)N1CCN(C(=O)c2ccco2)CC1	-4%	2	-10%[38.3 µM]	3%	28µM*	-1
CC(=O)Nc1ccc(-c2cc(-c3ccccc3)nc(-c3ccccc3)n2)cc1	.	.	8.9µM*	-3%	?	-5
Cc1ccccc1OCC(=O)Nc1ccc(C(N)=O)cc1	0%	-7	7%[38.3 µM]	-4%	-8%	-5
COc1ccc(NC(=O)CC2Sc3ncnn3C2=O)cc1 (centres undefined)	.	7	4%	-2%	7.9µM*	24
